Assay [1] has as its system CRL-7250. Put plainly: Cytotoxic Profiling of Annotated Libraries Using Quantitative High-Throughput Screening (AID 1296008). On max response: on the % scale 0 is the no-effect control and ±100 the full control effect. As to conditions: Five cell lines viability, CellTiter-Glo ATP luminescence, 48-72 h; max response: hits give low values. Summed up: (§1)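 Cytotoxicity was measured as CellTiter-Glo ATP luminescence, read after 10 min at room temperature. Compound treatment of the cells lasted 48 or 72 hr at 37 degrees Celsius in a qHTS format.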

Assay [2] deals with HEK293. Described as above. The settings on record: Five cell lines viability, CellTiter-Glo ATP luminescence, 48-72 h; max response: hits give low values. An outline of the steps: as §1
Background: ATP-based viability assays read luminescence as a measure of living cells.

Assay [3] has as its system NIH3T3. Described as above. As to conditions: Five cell lines viability, CellTiter-Glo ATP luminescence, 48-72 h; max response: hits give low values. Summed up: as §1
The subject of assay [4] is HB3. Nature of the assay: qHTS profiling for inhibitors of Plasmodium falciparum proliferation (AID 504749). As to conditions: P. falciparum in erythrocytes, SYBR Green DNA, 72 h; series mostly up to 28.7 µM. An outline of the steps:
(§2)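 SYBR Green fluorescence of parasite DNA, read after lysis and overnight dark incubation, measured growth over 72 h in erythrocyte culture at 0.3% parasitemia and 2.5% hematocrit. Data normalised to DMSO and 0.29 uM artemisinin, with plate-drift correction.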
A general note: Quantitative high-throughput screening tests each substance at several concentrations.

The subject of assay [5] is JCK. The assay is described as above. As to conditions: P. falciparum in erythrocytes, SYBR Green DNA, 72 h; series mostly up to 28.7 µM. Summed up:
as §2

In assay [6] the test system is N140. The assay is described as above. The settings on record: P. falciparum in erythrocytes, SYBR Green DNA, 72 h; series mostly up to 28.7 µM. An outline of the steps: as §2
Assay [7] relates to P93_24. The description is as above. The settings on record: P. falciparum in erythrocytes, SYBR Green DNA, 72 h; series mostly up to 28.7 µM. An outline of the steps:
as §2

In assay [8] the test system is P94_40. Described as above. The settings on record: P. falciparum in erythrocytes, SYBR Green DNA, 72 h; series mostly up to 28.7 µM. An outline of the steps:
as §2

The test system of assay [9] is PC49. Described as above. The settings on record: P. falciparum in erythrocytes, SYBR Green DNA, 72 h; series mostly up to 28.7 µM. An outline of the steps: as §2
Assay [10] relates to SC27B. Described as above. The settings on record: P. falciparum in erythrocytes, SYBR Green DNA, 72 h; series mostly up to 28.7 µM. Summed up:
as §2

Assay [11] concerns TAB113. Described as above. The settings on record: P. falciparum in erythrocytes, SYBR Green DNA, 72 h; series mostly up to 28.7 µM. An outline of the steps: as §2
For assay [12], the system named is HaCat. Nature of the assay: Cytotoxic Profiling of Annotated Libraries Using Quantitative High-Throughput Screening (AID 1296008). On max response: on the % scale 0 is the no-effect control and ±100 the full control effect. As to conditions: Five cell lines viability, CellTiter-Glo ATP luminescence, 48-72 h; max response: hits give low values. Summed up:
as §1

Assay [13] deals with ICS. Nature of the assay: qHTS profiling for inhibitors of Plasmodium falciparum proliferation (AID 504749). The settings on record: P. falciparum in erythrocytes, SYBR Green DNA, 72 h; series mostly up to 28.7 µM. An outline of the steps:
as §2

Assay [14] relates to PAD. The description is as above. As to conditions: P. falciparum in erythrocytes, SYBR Green DNA, 72 h; series mostly up to 28.7 µM. An outline of the steps:
as §2

For assay [15], the system named is PC15. The assay is described as above. The settings on record: P. falciparum in erythrocytes, SYBR Green DNA, 72 h; series mostly up to 28.7 µM. An outline of the steps: as §2
Assay [16] relates to TAB109. The description is as above. As to conditions: P. falciparum in erythrocytes, SYBR Green DNA, 72 h; series mostly up to 28.7 µM. An outline of the steps: as §2
The test system of assay [17] is TAB165. Described as above. The settings on record: P. falciparum in erythrocytes, SYBR Green DNA, 72 h; series mostly up to 28.7 µM. Summed up: as §2
Assay [18] concerns W2. The description is as above. As to conditions: P. falciparum in erythrocytes, SYBR Green DNA, 72 h; series mostly up to 28.7 µM. An outline of the steps: as §2
Assay [19] concerns KB-3-1. Nature of the assay: Cytotoxic Profiling of Annotated Libraries Using Quantitative High-Throughput Screening (AID 1296008). On max response: on the % scale 0 is the no-effect control and ±100 the full control effect. As to conditions: Five cell lines viability, CellTiter-Glo ATP luminescence, 48-72 h; max response: hits give low values. Summed up:
as §1

The test system of assay [20] is PC26. Nature of the assay: qHTS profiling for inhibitors of Plasmodium falciparum proliferation (AID 504749). The settings on record: P. falciparum in erythrocytes, SYBR Green DNA, 72 h; series mostly up to 28.7 µM. Summed up:
as §2

Records with an inconclusive call do not appear. Unmarked numbers belong to inactive results. Calls of active or inactive are those of the source. The call rests on the fitted dose curve; in most records, active means well fitted inhibition curve with a large enough effect; inconclusive means small, poorly fitted or top-dose-only effect; inactive means flat fitted curve, though single readings scatter.
Further: nearly all actives have a fitted effect of over 60% in size.
Potency means the concentration at half of the fitted maximal effect.

On to `CCC(Cc1c(I)cc(I)c(N)c1I)C(=O)O` (stereo unspecified), for which the molecule was classed as inactive in [1] and in [2]. Further, the max response in assay [3] is 2.99%.

On to `O=[N+]([O-])c1cccc(S(=O)(=O)NCCNS(=O)(=O)c2cccc([N+](=O)[O-])c2)c1`, for which the Potency entry in [4], in [5], in [6], in [7], in [8] and in assay [9] was “inactive” throughout. For the same molecule, the Potency result in [10] and in assay [11] was “inactive” throughout. For the same molecule, the outcome in assay [1] was inactive. Also, the max response in [2] is -16%; in [12], 0.408%; in [3] it was -4.18%.

For the molecule `OC[C@H]1O[C@@H](Oc2ccc(O)cc2)[C@H](O)[C@@H](O)[C@@H]1O`, the figures for the max response in assay [1], in assay [2] and in assay [3] were -17%, -74.1% and -45.3%, respectively.

Consider `Cc1ncc(CO)c(C=O)c1O`, for which the Potency entry in [4], in [13], in assay [5], in [6], in [7] and in assay [8] was “inactive” in each case. The Potency result in assay [14], in [15], in [9], in [10], in assay [16] and in assay [11] was “inactive” throughout. The Potency result in assay [17] and in assay [18] was “inactive” in each case. For the same molecule, the max response in assay [1] is -16.1%; in assay [2], -65.4%; in assay [19], 3.7%; in assay [3], -38.1%.

In the case of `CC(=O)N[C@@H](CCC(=O)O)C(=O)O`, the Potency entry in [4], in assay [13], in assay [5], in assay [6], in assay [7] and in assay [14] was “inactive” throughout. The Potency result in assay [15], in [20], in assay [9], in assay [10], in assay [16] and in assay [11] was “inactive” each time. Besides, the Potency entry in assay [17] and in assay [18] was “inactive” in each case. In addition, the max response in assay [1] is 2.81%; in assay [2], -7.38%; in assay [19] it was -11.1%. In assay [3], the result was inactive.

In the case of `CCN(CC)CCOC(=O)C1(c2ccccc2)CCCC1`, the Potency entry in assay [4], in assay [6], in assay [8], in assay [14], in [20] and in assay [10] was “inactive” each time. Besides, the Potency result in assay [16] and in assay [17] was “inactive” in each case. Besides, the Potency in [11] was 0.005 µM (active). Besides, the max response was -4.97% in assay [1], 1.37% in [19] and 2.7% in assay [3]. The molecule was classed as inactive in assay [2].

As for `CC(=O)Oc1ccc(C)cc1`, the Potency result in assay [4], in [13], in assay [5], in assay [6], in assay [7] and in [8] was “inactive” in each case. In addition, the Potency entry in assay [14], in assay [15], in [20], in [9], in assay [10] and in [16] was “inactive” in each case. Also, the Potency entry in assay [11], in assay [17] and in assay [18] was “inactive” in each case. For the same molecule, the max response in assay [1] is -8.74%; in assay [2], -1.12%; in assay [19], 5.93%; in [3] it was 2.4%.

Consider `O=C(O)CCNC(=O)c1ccccc1`, for which the Potency entry in [4], in assay [13], in assay [5], in assay [6], in [7] and in assay [8] was “inactive” throughout. Moreover, the Potency entry in assay [14], in assay [15], in [20], in assay [9], in [10] and in assay [16] was “inactive” in each case. The Potency result in [11], in assay [17] and in assay [18] was “inactive” in each case. The figures for the max response in assay [1], in assay [19] and in assay [3] were 4.33%, -6.01% and 0.555%, respectively. Moreover, the call in assay [2] was inactive.

Regarding `CCCc1ncc(C[n+]2ccccc2C)c(N)n1`, the Potency entry in [4], in assay [13], in [5], in [6], in assay [7] and in assay [8] was “inactive” in each case. The Potency entry in assay [14], in [15], in [20], in assay [9], in assay [10] and in assay [16] was “inactive” each time. Besides, the Potency entry in assay [11], in assay [17] and in assay [18] was “inactive” in each case. Besides, the molecule was classed as inactive in assay [1]. For the same molecule, the max response was -18.1% in [2], 2.61% in assay [19] and 2.55% in assay [3].

As to `CCCCCN=C(N)N/N=C/c1c[nH]c2ccc(OC)cc12`, the Potency in assay [4] is 3.16 µM (active); in assay [13] it was 1.26 µM (active); in assay [6] it was 4.47 µM (active); in assay [7] it was 3.16 µM (active); in [8] it was 2.82 µM (active); in assay [14] it was 6.31 µM (active). The Potency is 5.62 µM (active) in assay [15]; 12 µM (active) in assay [20]; 12.6 µM (active) in [10]; 4.47 µM (active) in assay [16]; 10 µM (active) in [11]; 3.55 µM (active) in [17]. For the same molecule, the Potency in assay [18] was 1.51 µM (active); in assay [1] it was 18.8 µM (active); in assay [2], 8.41 µM (active). Further, the max response in assay [19] was 1.55%.

As for `Cc1cccc(C)c1NC(=O)CN1CCCCCC1`, the Potency entry in assay [4], in [13], in assay [5], in assay [6], in assay [7] and in assay [8] was “inactive” in each case. For the same molecule, the Potency entry in assay [14], in assay [15], in assay [20], in [9], in [10] and in [16] was “inactive” in each case. In addition, the Potency result in assay [11] and in assay [17] was “inactive” in each case. Besides, the call in assay [1] was inactive. Also, the results for the max response in assay [2], in assay [19] and in assay [3] were 2.2%, 2.19% and 1.11%, respectively.

For the molecule `CCC(CC)(CC(=O)Nc1cccc(/C=C/c2nc(C3CCC3)cs2)c1)C(=O)O`, the Potency result in assay [4], in [5], in assay [6], in assay [7], in assay [8] and in [14] was “inactive” each time. Further, the Potency result in assay [15], in assay [20], in assay [9], in [10], in [16] and in assay [11] was “inactive” each time. Also, the Potency entry in assay [17] and in [18] was “inactive” each time. Moreover, the max response is 2.29% in assay [1], -8.39% in assay [2] and 2.57% in assay [3]. Further, in [12], the call was inactive.

Values taken from PubChem BioAssay (NCATS).
